Results published in article PMC5540273 (PLoS ONE, 2017).

What was measured:
Conditions in all cases: concentration: 1 μM, replicates: in singlicate; n = 1
[1] = test system: EPHA7
[2] = test system: EPHA8
[3] = test system: EPHB1
[4] = test system: EPHB2
[5] = test system: EPHB3
[6] = test system: EPHB4
[7] = test system: EPHB6
[8] = test system: ERBB2
[9] = test system: ERBB3
[10] = test system: ERBB4
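Note: KINOMEscan kinase panel screen.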

| SMILES | %Inh [1] [%] | %Inh [2] [%] | %Inh [3] [%] | %Inh [4] [%] | %Inh [5] [%] | %Inh [6] [%] | %Inh [7] [%] | %Inh [8] [%] | %Inh [9] [%] | %Inh [10] [%] |
| --- | --- | --- | --- | --- | --- | --- | --- | --- | --- | --- |
| CCn1c(-c2nonc2N)nc2c(-c3ccccc3)ncc(OCCCN)c21.O=C(O)C(F)(F)F.O=C(O)C(F)(F)F [GSK260205] | 6 | 10 | 0 | 0 | 0 | 7 | 0 | 89 | 0 | 41 |
| CC(C)c1nc(-c2ccc(F)c(NS(=O)(=O)c3c(F)cccc3F)c2)c(-c2ccnc(Nc3ccc(N4CCOCC4)nc3)n2)s1 [GSK1804250] | 12 | 70 | 21 | 0 | 24 | 12 | 97.3 | 95.8 | 98.8 | 78 |
| Cn1cc(-c2cnc(N)c3c(-c4ccc5c(c4)CCN5C(=O)Cc4ccccc4)csc23)cn1 [GSK2593074] | 6 | 8 | 6 | 2 | 4 | 9 | 98.3 | 0 | 4 | 0 |
| Nc1cccc(-c2ccc3c(N)n[nH]c3c2)c1 [GSK2193613] | 9 | 29 | 9 | 0 | 13 | 14 | 14 | 0 | 0 | 0 |
| Cc1ccc(Nc2ccnc(Nc3ccc(C)c(F)c3)n2)cc1O.Cl [GW582868] | 0 | 26 | 1 | 0 | 0 | 8 | 0 | 19 | 13 | 9 |
| CN(C)CCNS(=O)(=O)c1ccc(-c2ccnc3[nH]ccc23)cc1 [GSK977620] | 7 | 3 | 16 | 0 | 0 | 0 | 0 | 0 | 0 | 30 |
| COc1cc(Nc2ccnc3cc(-c4ccncc4)ccc23)cc(OC)c1OC.Cl [GW494610] | 0 | 99.2 | 74 | 57 | 0 | 50 | 98 | 49 | 50 | 5 |
| O=C(Nc1n[nH]c2nc(-c3ccccc3)ccc12)C1CC1 [SB-708999] | 7 | 9 | 0 | 20 | 11 | 3 | 41 | 35 | 67 | 0 |
| N#Cc1cnc2cc(-c3cnc(CNCCN4CCOCC4)s3)ccc2c1Nc1ccc(Oc2ccccc2)cc1 [GW664114] | 0 | 25 | 0 | 7 | 10 | 10 | 21 | 79 | 100 | 100 |
| Cc1ccc(NC(=O)c2ccc(Cl)c(Cl)c2)cc1-c1ccc(C(=O)Nc2ccncc2)cc1 [GSK1398460] | 9 | 35 | 17 | 17 | 25 | 19 | 16 | 2 | 0 | 4 |
| Cc1cccc(Nc2nc(NCCN)ncc2C(N)=O)c1 [GSK1292139] | 52 | 58 | 1 | 0 | 0 | 0 | 50 | 4 | 0 | 10 |
| CCn1cnc2c(NCc3ccccc3)ncnc21 [SKF-96418] | 0 | 0 | 0 | 0 | 0 | 0 | 0 | 24 | 28 | 4 |
| COc1cccc(CC(=O)N2CCc3cc(-c4cn(C)c5ncnc(N)c45)ccc32)c1 [GSK2608899] | 10 | 11 | 24 | 14 | 7 | 0 | 64 | 0 | 0 | 0 |
| CN1CCN(Cc2ccc(NC(=O)Nc3ccc(N(C)c4ccnc(Nc5ccc(CS(C)(=O)=O)cc5)n4)cc3)cc2)CC1.Cl [GW827654] | 10 | 77 | 11 | 28 | 0 | 0 | 94.5 | 48 | 45 | 33 |
| O=C(O)C(F)(F)F.O=c1[nH]ccc2nc(N[C@@H]3CCNC3)nc(Nc3ccc4c(c3)S(=O)(=O)CC4)c12 [GSK2181306] | 27 | 24 | 9 | 0 | 5 | 8 | 19 | 8 | 0 | 0 |
| COC(=O)Nc1nc2cc(Oc3ccc(NC(=O)Nc4cccc(SC)c4)cc3)ccc2[nH]1.Cl [GW697999] | 54 | 96.8 | 61 | 70 | 19 | 70 | 80 | 32 | 14 | 35 |
| Cn1cc(-c2ccc3c(c2)CCN3C(=O)Cc2cc(F)cc(F)c2F)c2c(N)ncnc21 [GSK2634140] | 3 | 8 | 14 | 0 | 11 | 0 | 87 | 31 | 0 | 41 |
| Cc1nn2c(=O)cc(N3CCO[C@H](C)C3)nc2n1Cc1cccc(Cl)c1Cl [GSK2373693] | 0 | 2 | 3 | 66 | 0 | 5 | 3 | 0 | 0 | 0 |
| Cc1ccc(C)c(NC(=O)Nc2ccc(C)c(-c3ccc(C(=O)Nc4ccncc4)cc3)c2)c1 [GSK1398473] | 3 | 46 | 23 | 32 | 12 | 14 | 0 | 0 | 0 | 44 |
| CSc1ccc(NC2=C(c3ccc(Cl)cc3)C(=O)NC2=O)cc1 [SB-317658] | 0 | 5 | 0 | 6 | 21 | 11 | 0 | 0 | 0 | 0 |
| Cl.Cl.NC(CNC(=O)c1cc(Br)c(-c2ccnc3[nH]ccc23)s1)c1ccccc1 (stereo not shown) [GSK1322949] | 10 | 24 | 27 | 15 | 0 | 3 | 75 | 24 | 18 | 0 |
| O=C(Nc1c(F)cccc1F)c1cc(C(=O)c2ccccc2F)c[nH]1 [GSK1326180] | 0 | 0 | 4 | 0 | 6 | 0 | 0 | 35 | 20 | 0 |
